The results in this text go back to the supplement of paper PMC12067093, “Discovery and optimisation of a covalent ligand for TRIM25 and its application to targeted protein ubiquitination” (Chemical Science, 2025).

Compound in the test: CC1Cc2ccccc2N1C(=O)C1CCCN(C1)C(=O)CCl (mixture of isomers) [TRIM25 ligand 11 (diastereomer mixture)]
Description: probe-labelled cysteine peptide fold change vs DMSO (competition) (log2 fold change); higher = less target engagement (more negative = stronger competition). The note with it: THP-1, incubation time: 4 h.

About 21,000 targets were measured; listed, in parts, are those with the largest changes and a random draw of the rest.
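Further: competitive chemoproteomic profiling in live THP-1 cells with an iodoacetamide desthiobiotin (IA-DTB) probe, comparing probe-labelled peptide intensities in compound-treated cells against DMSO-treated controls.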

Sequence of UniProt P30626 (P30626 whole entry, looked up): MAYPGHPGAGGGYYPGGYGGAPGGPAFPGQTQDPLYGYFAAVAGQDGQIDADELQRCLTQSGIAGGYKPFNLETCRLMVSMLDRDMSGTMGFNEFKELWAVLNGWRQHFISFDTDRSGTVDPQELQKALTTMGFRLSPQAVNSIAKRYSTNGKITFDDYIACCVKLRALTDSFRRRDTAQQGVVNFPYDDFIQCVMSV
Sequence of UniProt Q6UVJ0 (Q6UVJ0 whole entry, looked up): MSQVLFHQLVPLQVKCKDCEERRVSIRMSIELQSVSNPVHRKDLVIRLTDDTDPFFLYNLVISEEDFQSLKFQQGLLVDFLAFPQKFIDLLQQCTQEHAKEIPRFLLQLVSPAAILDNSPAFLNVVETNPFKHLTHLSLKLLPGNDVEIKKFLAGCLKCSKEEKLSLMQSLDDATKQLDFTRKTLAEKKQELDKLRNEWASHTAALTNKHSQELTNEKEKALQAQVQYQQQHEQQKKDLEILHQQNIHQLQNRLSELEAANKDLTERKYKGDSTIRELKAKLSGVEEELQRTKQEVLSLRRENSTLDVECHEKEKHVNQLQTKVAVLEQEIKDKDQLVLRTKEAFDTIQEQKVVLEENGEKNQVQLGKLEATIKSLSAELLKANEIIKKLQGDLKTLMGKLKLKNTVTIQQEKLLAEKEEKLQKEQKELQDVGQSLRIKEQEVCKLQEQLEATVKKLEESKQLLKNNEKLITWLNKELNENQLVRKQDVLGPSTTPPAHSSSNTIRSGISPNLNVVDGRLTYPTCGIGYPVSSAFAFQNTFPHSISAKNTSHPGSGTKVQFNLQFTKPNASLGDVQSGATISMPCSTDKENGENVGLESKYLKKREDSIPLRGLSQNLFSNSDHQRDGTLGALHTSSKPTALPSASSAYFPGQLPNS
Sequence of UniProt Q9Y6P5 (Q9Y6P5 whole entry): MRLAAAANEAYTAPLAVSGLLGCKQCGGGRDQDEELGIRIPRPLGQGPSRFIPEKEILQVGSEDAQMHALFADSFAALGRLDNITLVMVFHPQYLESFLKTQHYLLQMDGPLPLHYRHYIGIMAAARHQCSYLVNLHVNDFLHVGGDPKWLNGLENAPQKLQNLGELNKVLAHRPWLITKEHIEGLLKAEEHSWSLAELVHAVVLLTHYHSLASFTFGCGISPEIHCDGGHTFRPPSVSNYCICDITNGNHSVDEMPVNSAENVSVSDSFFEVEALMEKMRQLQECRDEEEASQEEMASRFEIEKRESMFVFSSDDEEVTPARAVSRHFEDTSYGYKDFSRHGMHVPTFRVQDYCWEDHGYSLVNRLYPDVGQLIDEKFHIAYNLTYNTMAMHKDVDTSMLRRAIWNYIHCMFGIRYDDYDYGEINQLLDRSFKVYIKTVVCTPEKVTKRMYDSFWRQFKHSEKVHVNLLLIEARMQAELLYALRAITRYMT
Sequence of UniProt Q9H714 (Q9H714 whole entry, looked up): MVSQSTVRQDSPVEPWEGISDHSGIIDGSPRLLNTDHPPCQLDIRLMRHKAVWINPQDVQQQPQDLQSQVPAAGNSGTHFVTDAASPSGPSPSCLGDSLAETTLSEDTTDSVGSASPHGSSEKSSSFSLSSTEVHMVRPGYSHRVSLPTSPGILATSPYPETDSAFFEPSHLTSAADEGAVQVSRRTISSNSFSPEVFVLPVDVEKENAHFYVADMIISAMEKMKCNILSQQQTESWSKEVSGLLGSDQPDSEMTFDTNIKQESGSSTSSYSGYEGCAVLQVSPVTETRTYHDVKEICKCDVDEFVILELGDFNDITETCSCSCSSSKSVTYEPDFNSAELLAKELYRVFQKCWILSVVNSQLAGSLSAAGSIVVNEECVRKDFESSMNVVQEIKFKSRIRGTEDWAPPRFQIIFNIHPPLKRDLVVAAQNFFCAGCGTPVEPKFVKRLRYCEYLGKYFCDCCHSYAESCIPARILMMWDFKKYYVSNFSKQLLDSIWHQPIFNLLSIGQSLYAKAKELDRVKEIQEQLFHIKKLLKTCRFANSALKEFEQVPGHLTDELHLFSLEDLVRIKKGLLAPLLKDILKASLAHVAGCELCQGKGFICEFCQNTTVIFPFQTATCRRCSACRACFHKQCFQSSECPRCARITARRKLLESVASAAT
Sequence of UniProt P05109 (P05109 whole entry): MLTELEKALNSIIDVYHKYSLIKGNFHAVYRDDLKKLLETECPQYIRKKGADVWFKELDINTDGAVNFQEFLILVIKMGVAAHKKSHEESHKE
Sequence of UniProt Q15437 (Q15437 whole entry, looked up): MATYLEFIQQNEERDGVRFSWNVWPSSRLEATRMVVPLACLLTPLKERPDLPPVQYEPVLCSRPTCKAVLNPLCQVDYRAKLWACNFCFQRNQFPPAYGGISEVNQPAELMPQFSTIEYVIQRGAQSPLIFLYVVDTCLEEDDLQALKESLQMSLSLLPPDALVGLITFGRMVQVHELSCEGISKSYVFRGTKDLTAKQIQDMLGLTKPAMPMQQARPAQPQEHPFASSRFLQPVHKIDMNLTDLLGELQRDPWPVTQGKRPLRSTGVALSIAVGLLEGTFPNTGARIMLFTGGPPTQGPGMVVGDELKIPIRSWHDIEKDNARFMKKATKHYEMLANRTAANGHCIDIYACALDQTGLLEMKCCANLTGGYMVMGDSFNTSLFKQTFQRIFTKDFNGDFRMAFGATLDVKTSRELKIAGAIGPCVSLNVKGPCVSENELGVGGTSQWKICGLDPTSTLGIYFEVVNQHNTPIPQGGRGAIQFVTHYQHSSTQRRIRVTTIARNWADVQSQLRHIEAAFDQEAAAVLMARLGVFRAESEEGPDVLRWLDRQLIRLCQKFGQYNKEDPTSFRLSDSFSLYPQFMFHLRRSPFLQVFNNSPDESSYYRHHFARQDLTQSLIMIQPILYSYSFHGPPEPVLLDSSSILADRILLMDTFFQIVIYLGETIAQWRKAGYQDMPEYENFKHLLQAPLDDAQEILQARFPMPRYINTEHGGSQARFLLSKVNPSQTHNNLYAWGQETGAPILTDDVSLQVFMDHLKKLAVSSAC
Sequence of UniProt Q9NXE4 (Q9NXE4 whole entry, looked up): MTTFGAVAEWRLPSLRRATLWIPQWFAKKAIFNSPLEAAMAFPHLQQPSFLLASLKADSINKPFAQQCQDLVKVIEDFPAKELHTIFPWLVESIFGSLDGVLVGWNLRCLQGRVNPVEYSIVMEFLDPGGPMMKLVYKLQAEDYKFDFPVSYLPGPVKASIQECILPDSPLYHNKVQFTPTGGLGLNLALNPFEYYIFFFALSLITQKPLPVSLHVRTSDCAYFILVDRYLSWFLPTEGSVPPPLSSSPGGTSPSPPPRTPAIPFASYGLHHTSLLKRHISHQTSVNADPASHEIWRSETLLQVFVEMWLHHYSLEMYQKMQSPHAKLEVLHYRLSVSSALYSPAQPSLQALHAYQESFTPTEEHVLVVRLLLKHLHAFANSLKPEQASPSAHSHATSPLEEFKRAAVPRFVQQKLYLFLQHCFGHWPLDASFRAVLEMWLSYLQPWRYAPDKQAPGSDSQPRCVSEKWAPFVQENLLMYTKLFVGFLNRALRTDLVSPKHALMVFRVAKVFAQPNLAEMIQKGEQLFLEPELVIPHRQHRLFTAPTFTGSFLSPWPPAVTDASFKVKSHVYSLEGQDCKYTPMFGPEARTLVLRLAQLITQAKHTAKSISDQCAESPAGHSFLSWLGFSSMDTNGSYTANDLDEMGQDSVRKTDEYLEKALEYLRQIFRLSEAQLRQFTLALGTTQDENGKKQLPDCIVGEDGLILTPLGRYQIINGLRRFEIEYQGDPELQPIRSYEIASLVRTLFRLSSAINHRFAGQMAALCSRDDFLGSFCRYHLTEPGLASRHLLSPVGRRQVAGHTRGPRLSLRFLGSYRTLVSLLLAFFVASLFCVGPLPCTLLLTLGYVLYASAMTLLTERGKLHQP
Sequence of UniProt Q9UM01 (Q9UM01 whole entry): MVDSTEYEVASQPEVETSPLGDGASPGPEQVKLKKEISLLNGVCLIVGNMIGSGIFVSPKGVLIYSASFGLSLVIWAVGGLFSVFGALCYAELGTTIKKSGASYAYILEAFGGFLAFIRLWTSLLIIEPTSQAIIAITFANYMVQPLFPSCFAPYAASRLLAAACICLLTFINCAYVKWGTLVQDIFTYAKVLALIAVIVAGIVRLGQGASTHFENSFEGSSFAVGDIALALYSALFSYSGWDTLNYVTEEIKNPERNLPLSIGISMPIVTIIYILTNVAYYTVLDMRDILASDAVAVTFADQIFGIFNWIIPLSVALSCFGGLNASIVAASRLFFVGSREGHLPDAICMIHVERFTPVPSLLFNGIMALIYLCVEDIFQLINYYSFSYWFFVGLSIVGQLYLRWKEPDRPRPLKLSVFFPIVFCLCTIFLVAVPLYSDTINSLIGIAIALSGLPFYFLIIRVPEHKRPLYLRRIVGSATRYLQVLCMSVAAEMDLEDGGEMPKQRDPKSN
Sequence of UniProt P09234 (P09234 whole entry, looked up): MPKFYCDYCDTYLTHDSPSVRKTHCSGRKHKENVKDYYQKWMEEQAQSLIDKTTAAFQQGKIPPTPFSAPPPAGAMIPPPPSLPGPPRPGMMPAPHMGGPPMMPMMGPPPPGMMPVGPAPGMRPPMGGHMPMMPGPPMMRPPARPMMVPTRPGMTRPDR
Sequence of UniProt Q9Y230 (Q9Y230 whole entry, looked up): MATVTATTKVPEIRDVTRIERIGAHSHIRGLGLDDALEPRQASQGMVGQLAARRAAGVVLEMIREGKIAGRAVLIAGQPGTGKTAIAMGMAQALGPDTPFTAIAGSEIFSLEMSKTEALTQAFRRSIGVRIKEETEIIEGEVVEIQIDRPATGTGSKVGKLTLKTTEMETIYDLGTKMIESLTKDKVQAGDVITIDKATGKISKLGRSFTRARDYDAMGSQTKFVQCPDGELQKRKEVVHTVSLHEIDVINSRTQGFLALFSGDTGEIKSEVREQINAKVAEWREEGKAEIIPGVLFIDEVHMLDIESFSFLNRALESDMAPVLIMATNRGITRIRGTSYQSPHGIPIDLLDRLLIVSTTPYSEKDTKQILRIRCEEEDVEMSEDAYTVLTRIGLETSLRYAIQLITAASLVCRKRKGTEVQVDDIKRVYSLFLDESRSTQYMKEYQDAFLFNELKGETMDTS

For “SON_P18583_1551_EMEHNTVCAAGTSPVGEIGEEK (UniProt P18583)”, the “probe-labelled cysteine peptide fold change” value by setting is: (10 µM) 0.0276; (50 µM) -0.264.

Regarding “SESN1_Q9Y6P5_286_QLQECRDEEEASQEEMASR (UniProt Q9Y6P5)”, the “probe-labelled cysteine peptide fold change” value is -0.00479 (10 µM) and -0.0495 (50 µM).

Turning to “SNTB1_Q13884_515_DGEIQLDLHSCPK (UniProt Q13884)”, the “probe-labelled cysteine peptide fold change” value stood at 0.144 (10 µM) and 0.6 (50 µM).

For the target “SPATA5_Q8NB90_574_VLCNEAGLCALRR (UniProt Q8NB90)”, the “probe-labelled cysteine peptide fold change” value is -0.161 (10 µM) and -0.0738 (50 µM).

For “SNX5_Q9Y5X3_250_NVADDYIHTAACLHSLALEEPTVIKK (UniProt Q9Y5X3)”, the “probe-labelled cysteine peptide fold change” value is -0.0814 (10 µM) and -0.118 (50 µM).

For the target “S100A8_P05109_42_LLETECPQYIR (UniProt P05109)”, the “probe-labelled cysteine peptide fold change” value runs as follows: (10 µM) -0.0697; (50 µM) -0.229.

Regarding “SLC7A7_Q9UM01_349_EGHLPDAICMIHVER (UniProt Q9UM01)”, the “probe-labelled cysteine peptide fold change” value turned out to be 0.0357 (10 µM) and 0.0274 (50 µM).

On to “SRI_P30626_75_CLTQSGIAGGYKPFNLETCR (UniProt P30626)”, for which the “probe-labelled cysteine peptide fold change” value was 0.0396 (10 µM) and -0.0761 (50 µM).

For “SCAPER_Q9BY12_336_DSLHSCDHPLAEK (UniProt Q9BY12)”, the “probe-labelled cysteine peptide fold change” value runs as follows: (10 µM) -0.0351; (50 µM) -0.308.

As for “SNRPC_P09234_6_FYCDYCDTYLTHDSPSVR (UniProt P09234)”, the “probe-labelled cysteine peptide fold change” value is -0.122 (10 µM) and -0.874 (50 µM).

For the target “SMPD4_Q9NXE4_221_TSDCAYFILVDR (UniProt Q9NXE4)”, the “probe-labelled cysteine peptide fold change” value is 0.14 (10 µM) and 0.266 (50 µM).

Regarding “SMARCB1_Q12824_147_NSQWVPTLPNSSHHLDAVPCSTTINR (UniProt Q12824)”, the “probe-labelled cysteine peptide fold change” value (10 µM) was -0.0549 and the “probe-labelled cysteine peptide fold change” value (50 µM) is -0.612.

On to “SEC23B_Q15437_434_GPCVSENELGVGGTSQWK (UniProt Q15437)”, for which the “probe-labelled cysteine peptide fold change” value (10 µM) was 0.0914 and the “probe-labelled cysteine peptide fold change” value (50 µM) turned out to be 0.096.

For the target “SETDB1_Q15047_385_RCEWIYR (UniProt Q15047)”, the “probe-labelled cysteine peptide fold change” value is, setting by setting: (10 µM) 0.156; (50 µM) 0.176.

Consider “SNRPB_P14678_43+45_HMNLILCDCDEFRK (UniProt P14678)”, for which the “probe-labelled cysteine peptide fold change” value was -0.0283 (10 µM) and -0.00106 (50 µM).

On to “SRCAP_Q6ZRS2_1926_IFQLSEAHGALAPVYGTEVLDFCTLPQPVASPIGPR (UniProt Q6ZRS2)”, for which the “probe-labelled cysteine peptide fold change” value (10 µM) was found to be 0.683 and the “probe-labelled cysteine peptide fold change” value (50 µM) was 0.741.

In the case of “SETDB1_Q15047_781_RLEECLPTGVYECNKR (UniProt Q15047)”, the “probe-labelled cysteine peptide fold change” value reads like this: (10 µM) -0.124; (50 µM) -0.00361.

With “SIAE_Q9HAT2_367_MPNTFMAVAMDLCDRDSPFGSIHPR (UniProt Q9HAT2)”, the “probe-labelled cysteine peptide fold change” value runs as follows: (10 µM) -0.176; (50 µM) -0.565.

In the case of “RUBCNL_Q9H714_641_QCFQSSECPR (UniProt Q9H714)”, the “probe-labelled cysteine peptide fold change” value is, setting by setting: (10 µM) 0.144; (50 µM) 0.15.

Turning to “RRAGB_Q5VZM2_185_IFCLVHK (UniProt Q5VZM2)”, the “probe-labelled cysteine peptide fold change” value is 0.162 (10 µM) and 0.183 (50 µM).

Regarding “SF1_Q15637_282+292_CGGAGHIASDCK (UniProt Q15637)”, the “probe-labelled cysteine peptide fold change” value is -0.0927 (10 µM) and -0.0122 (50 µM).

On to “SETX_Q7Z333_1398_AGSHTAQNSDIFVPESDRSDYNCTGGTEVLANSNR (UniProt Q7Z333)”, for which the “probe-labelled cysteine peptide fold change” value by setting is: (10 µM) -0.136; (50 µM) -0.652.

For “SETX_Q7Z333_1416_CMPSEPETIK (UniProt Q7Z333)”, the “probe-labelled cysteine peptide fold change” value (10 µM) was -0.13 and the “probe-labelled cysteine peptide fold change” value (50 µM) is -0.585.

For “SEC23A_Q15436_88_LWACNFCYQR (UniProt Q15436)”, the “probe-labelled cysteine peptide fold change” value is 0.0643 (10 µM) and 0.249 (50 µM).

For “SLC7A6OS_Q96CW6_62_AAENNVFHLVATVCSQEEPVQPLLR (UniProt Q96CW6)”, the “probe-labelled cysteine peptide fold change” value is, setting by setting: (10 µM) -0.0977; (50 µM) -0.671.

Consider “SMN2_Q16637_60_NGDICETSGKPK (UniProt Q16637)”, for which the “probe-labelled cysteine peptide fold change” value was -0.146 (10 µM) and -0.16 (50 µM).

For the target “RPS5_P46782_155_VNQAIWLLCTGAR (UniProt P46782)”, the “probe-labelled cysteine peptide fold change” value (10 µM) is 0.00589 and the “probe-labelled cysteine peptide fold change” value (50 µM) amounted to 0.118.

Turning to “SMARCC2_Q8TAQ2_80_CFLDFK (UniProt Q8TAQ2)”, the “probe-labelled cysteine peptide fold change” value is -0.00468 (10 µM) and 0.128 (50 µM).

For “SMS_P52788_256_TCGDVLDNLKGDCYQVLIEDCIPVLKR (UniProt P52788)”, the “probe-labelled cysteine peptide fold change” value is -0.302 (10 µM) and -0.139 (50 µM).

Turning to “SIRT5_Q9NXA8_293+303_FHFQGPCGTTLPEALACHENETVS (UniProt Q9NXA8)”, the “probe-labelled cysteine peptide fold change” value is 0.203 (10 µM) and -0.0498 (50 µM).

On to “RUVBL2_Q9Y230_227_FVQCPDGELQK (UniProt Q9Y230)”, for which the “probe-labelled cysteine peptide fold change” value is, setting by setting: (10 µM) 0.151; (50 µM) -0.0879.

Regarding “SASS6_Q6UVJ0_94_FIDLLQQCTQEHAK (UniProt Q6UVJ0)”, the “probe-labelled cysteine peptide fold change” value is, setting by setting: (10 µM) 0.0471; (50 µM) 0.0533.

“RRP12_Q5JTH9_102_SSGTFLSGLSDCTNVTFSK (UniProt Q5JTH9)”: the “probe-labelled cysteine peptide fold change” value worked out at 0.0888 (10 µM) and 0.0733 (50 µM).

“SLC25A5_P05141_257_KGTDIMYTGTLDCWR (UniProt P05141)”: the “probe-labelled cysteine peptide fold change” value was -0.0817 (10 µM) and -0.062 (50 µM).

Turning to “SND1_Q7KZF4_96_EVCFTIENK (UniProt Q7KZF4)”, the “probe-labelled cysteine peptide fold change” value amounted to 0.00729 (10 µM) and 0.0683 (50 µM).

Turning to “SLC4A7_Q9Y6M7_120_VQFILGTEDDDEEHIPHDLFTEMDELCYR (UniProt Q9Y6M7)”, the “probe-labelled cysteine peptide fold change” value by setting is: (10 µM) 0.222; (50 µM) -0.577.

In the case of “SRP68_Q9UHB9_173_LCESNR (UniProt Q9UHB9)”, the “probe-labelled cysteine peptide fold change” value by setting is: (10 µM) 0.14; (50 µM) 0.559.

Take “SACS_Q9NZJ4_3694_QCDVLQLLWTSCPILPEK (UniProt Q9NZJ4)”: the “probe-labelled cysteine peptide fold change” value by setting is: (10 µM) -0.00918; (50 µM) -0.0315.
